Source: PubChem BioAssay
Most compounds without a hit are left out; they make up all but 11% or so of the library.
L3MBTL1 inh = blocks human L3MBTL1 | Q9Y468 | AlphaScreen L3MBTL1–H3K9me1 peptide binding | Potency, µM (series often up to 57.1 µM), usual class: inhibitors | 0.66% of 230,000 active; note: nearly all actives have a fitted effect of over 60% in size
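Displacement of a biotinylated histone H3(1-15) peptide monomethylated at Lys9 (75 nM) from L3MBTL1 (50 nM) was measured by AlphaScreen after a 30 min room-temperature compound incubation; cefsulodin titration served as intraplate control.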
BAZ2B block = blocks human BAZ2B | Q9UIF8 | AlphaScreen BAZ2B-H3K14Ac peptide displacement | Potency, µM (series often up to 114 µM), actives largely listed as inhibitors | 4.4% of 360,000 active; note: nearly all actives have a fitted effect of over 60% in size
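Complex of BAZ2B and biotin-H3K14Ac (50 nM apiece) forms over 30 min at RT, then faces library compounds up to 110 uM for another 30 min; AlphaScreen beads added, 20 min dark incubation, luminescence read.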
HP1b binding inh = HP1-beta chromodomain-methylated histone interaction inhibition; P83916; AlphaScreen HP1-beta / biotin-H3K9me3 peptide binding; Potency, µM (top dose mostly 114 µM), actives largely listed as inhibitors; 0.56% of 390,000 active; AID 540317; note: nearly all actives have a fitted effect of over 70% in size
Target sequence (P83916 whole entry, looked up): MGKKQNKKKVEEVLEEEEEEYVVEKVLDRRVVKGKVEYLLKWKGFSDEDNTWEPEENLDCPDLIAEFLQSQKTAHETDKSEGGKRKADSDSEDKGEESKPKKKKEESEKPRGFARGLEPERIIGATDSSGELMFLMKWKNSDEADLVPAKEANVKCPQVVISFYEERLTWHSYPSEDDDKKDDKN
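Compound inhibition of the preformed complex between 50 nM HP1-beta and 50 nM biotinylated H3K9me3 peptide was read by AlphaScreen. Buffer was PBS pH 7.4 with 0.01% Tween-20. Incubations ran 30 min at room temperature, with 10 ug/mL donor/acceptor beads.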
G9a inh = blocks human histone lysine methyltransferase G9a; 8.8% of 350,000 active; AID 504332; Potency, µM (highest dose often 102 µM), usual class: inhibitors; G9a H3K9 monomethylation, AlphaScreen, 2 h; note: nearly all actives have a fitted effect of over 75% in size
Target sequence (Q96KQ7 913-1193 limits assumed): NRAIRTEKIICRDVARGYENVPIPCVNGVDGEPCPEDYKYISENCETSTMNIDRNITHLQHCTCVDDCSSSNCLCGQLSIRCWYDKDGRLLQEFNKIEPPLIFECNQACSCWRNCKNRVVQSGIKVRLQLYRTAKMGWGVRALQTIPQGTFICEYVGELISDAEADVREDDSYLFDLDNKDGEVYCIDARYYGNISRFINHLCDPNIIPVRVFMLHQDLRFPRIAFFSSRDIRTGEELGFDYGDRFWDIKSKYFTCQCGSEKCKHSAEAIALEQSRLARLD
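Enzyme 20 nM + cpd, 15 min RT; add b-H3K9 pep 500 nM / SAM 20 uM; 2 h RT; anti-H3K9me1 Ab 0.5 ug/mL + SA donor / anti-rabbit acceptor beads 20 ug/mL each, 10 min; AlphaScreen read.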
PI5P4K alpha inh = inhibitors of human PI5P4K alpha; P48426; PI5P4Kalpha enzyme, ADP-Glo luminescence, 60 min; stronger effect = lower value; max response, %; 1.2% of 330,000 active; active = max response of -50% or lower; inconclusive = between -30% and -50%; inactive = -30% or higher; note: value at the top dose of about 77 µM
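ADP-Glo luminescence end-point read after a 60 min room-temperature kinase reaction of PI5P4Kalpha plus substrate, initiated with ATP at 5 microM final. Buffer: 0.038 M HEPES pH 7.4, EGTA, 0.1% CHAPS, 5% DMSO.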
JMJD2A Tudor inh = inhibitors of human JMJD2A Tudor domain; O75164; AlphaScreen JMJD2A-Tudor / H3K4me3 peptide binding; Potency, µM (highest dose often 114 µM), actives largely listed as inhibitors; 4.4% of 390,000 active; AID 504339; note: nearly all actives have a fitted effect of over 50% in size
Numbers stand for hits; – = inactive; ? = inconclusive; · = no result shown; [ ] = dose if it differs, or a comment. Unless noted, calls come from the whole dose curve; as a rule, active = well fitted inhibition curve with a large enough effect; inconclusive = small, poorly fitted or top-dose-only effect; inactive = no such curve, though single readings can be large or run the other way.

SMILES | L3MBTL1 inh | BAZ2B block | HP1b binding inh | G9a inh | PI5P4K alpha inh | JMJD2A Tudor inh
COC(=O)CNC(=O)C(C)(C)Oc1ccc(Cl)cc1 | · | – | – | – | – | –[11.4 µM]
CCOC(=O)c1c(-c2ccccc2)oc2ccc(O)c(CN3CCN(C)CC3)c12 | – | – | – | 50µM | – | –
CCCCC(=O)NC(c1ccco1)c1cc(Cl)c2cccnc2c1O (stereo unspecified) | – | – | – | · | – | –[11.4 µM]
CSc1nsc(N/N=C/c2ccccc2)c1C#N | · | – | – | – | – | –
Cc1nn(-c2ccccc2)c(C)c1S(=O)(=O)O | – | ? | – | 45µM | – | –
COc1cccc(-c2csc(NC(C)=O)n2)c1 | – | – | – | 10µM | – | –
COc1ccc(CN2CCN(Cc3ccccc3F)CC2)cc1OC | – | 35µM | ? | 8.9µM | – | 5.6µM
Cc1nnc(NC(=O)c2nc(S(=O)(=O)Cc3ccccc3C)ncc2Cl)s1 | · | 56µM | – | ? | – | ?
COc1ccccc1CN(Cc1c(Cl)cccc1Cl)S(=O)(=O)c1ccc(Br)cc1 | · | – | – | – | · | –
C/C=C(\C)CN1CCN(c2ccccc2)CC1 | · | ? | – | 50µM | – | –
CCOc1ccc(S(=O)(=O)N(CC)CC)cc1NS(=O)(=O)c1ccc(F)c(F)c1F | – | – | – | – | – | 50µM
COC(=O)c1cc2oc3ccccc3c2n1CC(=O)Nc1ccc(Cl)cc1F | · | – | – | – | · | –
CCOC(=O)c1ccc(NC(=O)Cc2coc3cc(C)cc(C)c23)cc1 | · | – | – | – | · | –
O=S(=O)(Nc1ccc2c(c1)nc1n2CCN(Cc2ccccc2)C1)c1ccccc1 | – | – | – | ? | · | –
c1ccc(-c2nc3nc4ccccc4nc3n2CC2CCCO2)cc1 (stereo unspecified) | – | – | – | – | – | –
COC(=O)C1=C(O)/C(=C\c2cc(C)n(-c3ccccc3C)c2C)N=C1C | · | 79µM | – | 20µM | · | –
NCCn1c(-c2ccccc2)cc(C(=O)O)c1-c1ccccc1F | – | ? | – | 50µM | – | –
CCOC(=O)C1CCN(C(=O)c2sc3nc(-c4ccccc4)cn3c2C)CC1 | · | – | – | ? | – | –
CCOc1ccc(CCNC(=O)CCCc2nnc3n(CC(C)C)c(=O)c4sccc4n23)cc1 | · | – | – | – | · | –
COC(=O)c1ccccc1NC(=O)c1nc(-c2ccc(C)cc2)n2c1CCCCC2 | · | – | – | – | · | –
CCCc1cc(=O)[nH]c(SCC(=O)C(C)(C)C)n1 | · | – | – | 70.8µM | – | –
CC(=O)Nc1ccc(NC2=C(Cl)C(=O)c3ccccc3C2=O)cc1 | ? | – | – | – | – | –
Cc1cc(OCCN2CCOCC2)ccc1[N+](=O)[O-] | – | 50.1µM | ? | 7.94µM | – | 0.708µM
CCS(=O)(=O)N1CC(=O)N(c2cccc(C)c2C)C(C)(C(=O)NC2CCCCC2)C1 (stereo unspecified) | · | – | – | – | · | –
O=S(=O)(c1ccccc1)N1N=C(c2ccc(Cl)cc2)CC1c1ccco1 (stereo unspecified) | – | – | – | 45µM | – | –
SMILES | L3MBTL1 inh | BAZ2B block | HP1b binding inh | G9a inh | PI5P4K alpha inh | JMJD2A Tudor inh
Cn1cnc(S(=O)(=O)N2CCCC(C(=O)Nc3cccc(C#N)c3)C2)c1 (stereo unspecified) | · | – | – | – | · | –
COc1cccc(Nc2nnc(SCC(=O)N3CCOCC3)s2)c1 | – | – | – | – | · | –
O=S1(=O)N=C(OCc2ccccc2)c2ccccc21 | · | · | · | · | · | –
CN(c1ccccc1)S(=O)(=O)c1cccc(C(=O)Nc2ccc(N3CCOCC3)cc2)c1 | – | ? | – | 56µM | – | ?
CCOC(=O)N1CCN(C(=O)C2CCN(CC3CCCCC3)CC2)CC1 | – | – | – | 35.5µM | – | 8.91µM
CCOc1cc(CNc2ccc3c(c2)CCC3)ccc1OC | · | ? | · | 45µM | · | ·
Cc1nc2ccn(Cc3ccco3)c(=O)c2cc1C(=O)NCc1ccc(F)cc1 | · | – | – | – | · | –
